In all, about 5,500 compounds went through this assay and about 2,000 (36%) were called active. Not shown: some 18% with an inconclusive outcome. Rule as the data show it: active = normalized growth mostly below about 0.91 (no sharp cut-off); inconclusive = no clear call, values can overlap the other calls; inactive = mostly above about 0.92. This is one part of the list.
Test: chemical genetic growth profiling, strain panel (AID 1159580);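 also: tested at 20 µM; growth read once vehicle control cultures reached saturation at 30 °C; 1 = growth at the plate median or of vehicle wells; lower values mean less growth of the strain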
Conditions: S. cerevisiae deletion strains, growth OD
[1] = locus YDR150W, strain NUM1, active compounds read low
[2] = locus YGR078C, strain PAC10, active compounds read low
[3] = locus YMR263W, strain SAP30, active compounds read low
[4] = locus YNL322C, strain KRE1, active compounds read low
[5] = locus YPL241C, strain CIN2, active compounds read low

Measured: normalized growth

COc1ccc(S(=O)(=O)Nc2cc(C)c(C)cc2[N+](=O)[O-])c(OC)c1
inactive: locus YAL013W, strain DEP1, active compounds read low 1.01 | locus YBR229C, strain ROT2, active compounds read low 1 | locus YCL061C, strain MRC1, active compounds read low 1 | locus YDL101C, strain DUN1, active compounds read low 1.01 | [1] 0.885 | locus YEL061C, strain CIN8, active compounds read low 1.01 | [2] 0.995 | locus YGR229C, strain SMI1, active compounds read low 1.01 | locus YHR030C, strain SLT2, active compounds read low 0.991 | locus YHR087W, strain rtc3, active compounds read low 1 | locus YJR043C, strain POL32, active compounds read low 1 | locus YJR075W, strain HOC1, active compounds read low 1.01 | locus YKL190W, strain CNB1, active compounds read low 1.02 | locus YLR039C, strain RIC1, active compounds read low 0.968 | locus YLR058C, strain SHM2 (second series), active compounds read low 1 | locus YLR085C, strain ARP6, active compounds read low 1.04 | locus YLR262C, strain YPT6, active compounds read low 0.967 | locus YML094W, strain GIM5, active compounds read low 0.983 | locus YMR219W, strain ESC1, active compounds read low 0.999 | [3] 0.973 | locus YNL128W, strain TEP1, active compounds read low 1.02 | locus YNL153C, strain GIM3, active compounds read low 1.02 | locus YNL298W, strain CLA4 (second series), active compounds read low 1.04 | [4] 0.989 | locus YNR030W, strain Alg12, active compounds read low 0.998 | locus YPL055C, strain LGE1, active compounds read low 0.889 | [5] 1.03 | locus YPR135W, strain CTF4, active compounds read low 0.946

Ic1ccccc1CNC1C2CCN(CC2)C1C(c1ccccc1)c1ccccc1 (configuration not stated)
inactive: locus YAL040C, strain CLN3, active compounds read low 0.998 | locus YCL061C, strain MRC1 (second series), active compounds read low 0.984 | [1] 0.996 | locus YDR363W, strain ESC2, active compounds read low 0.977 | locus YER002W, strain NOP16, active compounds read low 1.05 | [2] 1 | [3] 0.998 | locus YMR307W, strain GAS1, active compounds read low 0.989 | locus YNL175C, strain NOP13, active compounds read low 1.05 | locus YNL197C, strain WHI3, active compounds read low 1.07 | locus YNL224C, strain SQS1, active compounds read low 1.05 | [4] 1 | locus YOR083W, strain WHI5 (second series), active compounds read low 1.05 | [5] 0.998
